The values that follow come from PubChem BioAssay AID463173 (ICCB-Longwood Screening Facility, Harvard Medical School, 2010).

Among all 52,000 compounds or so, about 1,700 (3.3%) were called active. No stated cut-off is given here; in the data, active means survival mostly below about 52% (no sharp cut-off); inactive means mostly above about 56%. This excerpt belongs to a sample that is enriched for actives.

This assay has as its system Wild type. The assay can be described thus: S. aureus survival, RN4220 and DeltatarO strains – OD600, teichoic acid synthesis inhibitors, primary screen (AID 463173). The following applies: S. aureus RN4220 wild type/DeltatarO growth, OD600, 18 h, stronger effect = lower value, screened at 18.75 µg/mL (by protocol).
With `CC1CCN(S(=O)(=O)c2ccc3c(c2)N(C)C(=O)CC(=O)N3C)CC1`, the survival was 74% (inactive).

On to `CCC(=O)N1CCc2cc(Br)cc(S(=O)(=O)CCC(=O)NCCc3cccc(C)c3)c21`, for which the survival was 45% (inactive).

Turning to `CCc1ccc(C(=O)c2cn(CC(=O)Nc3cccc(OC)c3)c3ccc(OC)cc3c2=O)cc1`, the survival is 77% (inactive).

As to `CCOc1ccc(NC(=O)/C=C\C(=O)N(c2ccc(C(C)C)cc2)C(C(=O)NCc2ccco2)c2ccc(F)cc2)cc1` (stereo not given), the survival is 51% (inactive).

Turning to `CCC(C)NC(=O)c1c(C)oc2nc(C)nc(N3CCOCC3)c12` (stereo not given), the survival was 88% (inactive).

With `Cc1ccccc1OCCCCn1c(C2CC(=O)N(c3ccccc3Cl)C2)nc2ccccc21` (stereo not given), the survival is 59% (inactive).

As for `COc1ccc(N2CCN(S(=O)(=O)c3ccc(-c4ccno4)cc3OC)CC2)cc1`, the survival is 1% (active).

As for `COc1ccc(OCC(=O)NCCO)cc1`, the survival was 116% (inactive).

Consider `CCCOc1ccc(C2C(=O)N(C3CCCCCC3)CC(=O)N2CCC)cc1OC` (stereo not given), for which the survival was -6% (active).

In the case of `Cc1ccc(-c2cc(C(=O)Oc3ccc(C#N)cc3)no2)cc1C`, the survival is 82% (inactive).

For the compound `COc1ccc(CCNc2nc(-c3ccc(Cl)cc3)cc(C(F)(F)F)n2)cc1OC`, the survival is 18% (active).

For `Cc1ccc2oc(-c3ccc(C)c(NC(=O)C(C)(C)Oc4ccc(Cl)cc4)c3)nc2c1`, the survival was 43% (inactive).

For `CCc1cccc(C)c1NC(=O)CN1CCCN(Cc2ccc(C)cc2)S1(=O)=O`, the survival was 0% (active).

Take `COc1cccc(NC(=O)Cn2c(=O)ccc3cc(S(=O)(=O)N4CCC(C)CC4)ccc32)c1`: the survival was 73% (inactive).

With `COc1cc(OC)cc(C(=O)N2CCC(c3ccncc3)CC2)c1`, the survival is 69% (inactive).

On to `CC1CCN(c2ccc(NC(=O)c3cccc(Cl)c3)cc2C(=O)O)CC1`, for which the survival was 76% (inactive).

For the compound `COC(=O)c1nnn(-c2cccc(C)c2)c1C(=O)OC`, the survival is 77% (inactive).

Consider `COC(=O)c1cc(S(=O)(=O)N2CCN(c3cccc(C)c3)C(C)C2)c[nH]1` (stereo not given), for which the survival is 98% (inactive).

For the compound `Cc1ccc(Cl)cc1N(C)C(=O)c1cc2c(Cl)nc3ccccc3c2s1`, the survival was 70% (inactive).

On to `CCOc1ccc(NC(=O)c2sc(-n3nc(C)c(CCC(C)C)c3C)nc2C)cc1`, for which the survival is 123% (inactive).

Turning to `CCNC(=O)c1sc2ccccc2c1Cl`, the survival was 124% (inactive).

In the case of `c1ccc(-n2ncc3c(NC4CCCC4)ncnc32)cc1`, the survival is 121% (inactive).

Turning to `O=C(NCc1ccccc1)c1nc(S(=O)(=O)Cc2ccccc2)ncc1Cl`, the survival is 42% (inactive).

As to `Cc1ccccc1NC(=O)Cn1nc(-c2ccccc2)nc(Cc2ccccc2)c1=O`, the survival was 70% (inactive).

Regarding `Cc1cc(-c2nc3ncccc3o2)ccc1NC(=O)COc1ccc(C(C)(C)C)cc1`, the survival was 26% (active).

Turning to `CCOc1ccc(-c2nonc2NC(=O)c2oc3c(C)c(C)ccc3c2C)cc1OCC`, the survival was 82% (inactive).

For the compound `CCOC(=O)c1c(-c2ccccc2)csc1NC(=O)c1cc(-c2ccc(Cl)cc2)on1`, the survival was 85% (inactive).

With `Nc1n[nH]c(CCc2ccccc2)n1`, the survival is 121% (inactive).

Regarding `COc1cc(C(=O)OCc2cc(=O)n3ccsc3n2)cc(OC)c1OC`, the survival was -4% (active).

For the compound `COc1cc(OC)c(NC(=O)Cn2c(=O)nc(-c3ccccc3)c3ccccc32)cc1Cl`, the survival was 68% (inactive).

`Cc1nc2ccc(S(=O)(=O)NC(C(=O)NCc3ccccc3Cl)C(C)C)cc2s1` (stereo not given): the survival is 85% (inactive).

On to `CN(C)c1ccc(CNC(=O)c2ccc3nc(CCc4ccccc4)oc3c2)cc1`, for which the survival was 78% (inactive).

With `O=C(COCc1cc(-c2ccco2)on1)Nc1cccc(Cl)c1Cl`, the survival was 0% (active).

As to `COc1ccccc1CCNC(=O)Cn1ccc2cc(S(=O)(=O)N3CCCCC3)ccc21`, the survival was 87% (inactive).

Regarding `O=C(NC1CCCC1)C(c1ccc(O)cc1)N(C(=O)Cn1nnc(-c2cccs2)n1)C1CCCC1` (stereo not given), the survival is 100% (inactive).

Regarding `CCOC(=O)/C(C#N)=C(\O)c1ccccc1`, the survival is 104% (inactive).

Take `Cc1nn2c(=O)cc(COC(=O)c3ccc(NC(=O)c4ccc(C(C)(C)C)cc4)cc3)nc2s1`: the survival is 74% (inactive).

As to `Cc1cccc(NC(=O)c2oc3ccccc3c2NC(=O)c2cc(=O)c3cc(Cl)ccc3o2)c1`, the survival was 85% (inactive).

Take `CCOC(=O)c1c(C)n(-c2ccccc2)c2ccc(OC(=O)COc3ccc(Cl)cc3)cc12`: the survival is 78% (inactive).

Consider `CC(C)CNS(=O)(=O)c1ccc(S(=O)(=O)N2CCCN(Cc3ccccc3)C2)cc1`, for which the survival was 97% (inactive).

With `O=C(CC1N=C2c3ccccc3N=C(SCC(=O)Nc3ccccc3F)N2C1=O)NCc1cccs1` (stereo not given), the survival is 73% (inactive).

For the compound `Cc1ccc(C(=O)N2CCN(c3ccccc3F)CC2)cc1NC(=O)c1nsc2ccccc12`, the survival is 87% (inactive).

Take `COc1ccc(CNC(=O)C2CCN(C(=O)N3CCOc4ccc(C)cc43)CC2)cc1`: the survival is 80% (inactive).

On to `Cc1cccc(CCNC(=O)Cn2ncc3c(=O)oc4ccccc4c32)c1`, for which the survival was 76% (inactive).

For `COc1ccc(C(=O)Nc2nc3c(s2)CCc2cc(OC)ccc2-3)cc1`, the survival was 41% (inactive).

On to `CC(C)OC(=O)CSc1nnc(-c2ccc(O)cc2)n1-c1ccccc1`, for which the survival was 116% (inactive).

For the compound `CCCCc1nn2c(=O)cc(COC(=O)c3ccccc3C)nc2s1`, the survival was 72% (inactive).

Regarding `CCOC(=O)C1CCCN(c2c(C(=O)c3ccccc3)cnc3ccc(F)cc23)C1` (stereo not given), the survival was 22% (inactive).

In the case of `Cc1cccc(CSc2nc3c(c(=O)[nH]2)CCC3)c1`, the survival was 78% (inactive).

Consider `O=C(CSc1nnc(-c2cccs2)o1)Nc1cccc(C(F)(F)F)c1`, for which the survival is 71% (inactive).

Take `O=C(NC1CC(=O)N(c2ccccc2)C1)c1ccc(S(=O)(=O)N2CCOCC2)cc1` (stereo not given): the survival is 14% (active).

Take `O=C(CC1N=C2c3ccccc3N=C(SCC(=O)Nc3ccc(F)cc3)N2C1=O)NCc1ccc2c(c1)OCO2` (stereo not given): the survival is 80% (inactive).

Turning to `Cc1ccc(Nc2nc3ccccc3nc2-n2nc(C)cc2C)c(Cl)c1`, the survival was 88% (inactive).

For `CCOc1ccc(Nc2c(S(=O)(=O)c3ccc(Cl)cc3)cnc3ccc(OC)cc23)cc1`, the survival is 88% (inactive).

As for `Cc1ccccc1CNC(=O)c1cc2cc(S(=O)(=O)N3CCCCC3)ccc2n1C`, the survival is 66% (inactive).

For the compound `CCOC(=O)C1CCC(CN(Cc2cccc(Br)c2)S(=O)(=O)c2ccc(Cl)cc2)CC1` (stereo not given), the survival was 90% (inactive).

`O=S1(=O)C=C(Sc2nc3ccccc3s2)c2ccccc21`: the survival is 0% (active).

On to `C=Cc1ccc(Cn2c(C(=O)O)c(CNCCc3ccccc3)c3ccc(C)cc32)cc1`, for which the survival is 69% (inactive).

On to `CCc1c(CN2CCN(c3ccccc3F)CC2)csc1C`, for which the survival was 52% (inactive).

For the compound `Cc1ccc(NC(=O)Cn2cc(C#N)c3ccccc32)cc1`, the survival was 113% (inactive).

Regarding `CCN(C(=O)c1cc2c(s1)-c1c(C)cccc1OC2)c1cc(C)ccc1C`, the survival was 11% (active).

With `COc1ccccc1CNC(=O)CN1C(=O)CSc2ccc(S(=O)(=O)N3CCCCC3)cc21`, the survival was 83% (inactive).

For `Cc1cccc(OC(=O)c2cc(-c3ccc(Cl)cc3)on2)c1C`, the survival was 116% (inactive).

Regarding `Cc1ccc2c(c1)C(c1ccccc1)N(C(=O)c1ccc(S(=O)(=O)N3CCCCC3)cc1)CC(=O)N2` (stereo not given), the survival is 86% (inactive).

For `CCCCN(CCCC)c1ncnc2c1cnn2-c1cccc(C)c1`, the survival is 91% (inactive).

As to `CC(=O)N1CCc2cc(S(=O)(=O)NC(Cc3ccccc3)C(=O)Nc3ccc(C)cc3C)ccc21` (stereo not given), the survival was 74% (inactive).

With `Cc1ccc2nc(NN)nc(-c3ccccc3)c2c1`, the survival was 100% (inactive).

As to `O=C(NCCCO)C(=O)NCC(c1ccc2c(c1)OCO2)N1CCOCC1` (stereo not given), the survival was 10% (active).

On to `Cc1nc2nc(SCC(=O)Nc3ccccc3Cl)nn2c(C)c1Cc1ccccc1`, for which the survival is -3% (active).

As to `O=C(CSc1nnc(-c2ccc(F)cc2)o1)N1CCCc2ccccc21`, the survival was 66% (inactive).

In the case of `Cc1ccc(CNS(=O)(=O)c2c(C(=O)N3CCC(C)CC3)c(C)n(C)c2C)cc1`, the survival is 76% (inactive).

For the compound `Cn1c(SCc2ccc(Br)cc2)nc2c([nH]c3ccccc32)c1=O`, the survival was 131% (inactive).

Consider `CCCSc1nnc2c(n1)OC(c1ccc(Br)s1)Nc1ccccc1-2` (stereo not given), for which the survival is 88% (inactive).

As for `CCOC(=O)C1CCCN(c2ncnc3c2nnn3C)C1` (stereo not given), the survival is 121% (inactive).

For the compound `COc1ccccc1C(=O)Nc1ccc2oc(-c3cccc(Cl)c3Cl)nc2c1`, the survival is 100% (inactive).

On to `Cc1cccc(Cn2c(=O)n3nc(-c4ccccc4)nc3c3ccccc32)c1`, for which the survival was -24% (active).

Consider `O=C1CC(c2ccccc2)Cc2[nH]c(=O)c(C(=O)Nc3ccc(F)cc3)cc21` (stereo not given), for which the survival is 75% (inactive).

With `CC(=O)c1cccc(NC(=O)c2cc(-c3ccc4c(c3)OCCO4)on2)c1`, the survival is 77% (inactive).

As to `CCC(C)Sc1oc(-c2ccco2)nc1S(=O)(=O)c1ccc(C)cc1` (stereo not given), the survival is -12% (active).

Take `CCc1ccccc1NC(=O)c1cc(S(=O)(=O)N2CCC(C)CC2)cn1C`: the survival was 22% (inactive).

Take `Cc1oc2ncn(CC(C)C)c(=O)c2c1C(=O)Nc1cccc(C(F)(F)F)c1`: the survival was -3% (active).

With `COc1cccc(CNC(=O)c2cc(C)nc3c2c(C)nn3-c2cccc(F)c2)c1`, the survival is 131% (inactive).

`Cc1ccc(C)c(Cn2c(-c3cccs3)nc3ccccc32)c1`: the survival is 8% (active).

For the compound `CCCN(CCC)C(=O)c1cc2c(=O)n3cccc(C)c3nc2s1`, the survival was 80% (inactive).

For the compound `O=C(O)CSc1nc2ccccc2nc1N1CCCCC1`, the survival was 62% (inactive).
